HT1080NT lethal: kills 2HG-producing HT-1080-NT fibrosarcoma cells; HT-1080-NT fibrosarcoma viability, CellTiter-Glo ATP luminescence, 48 h; Potency, µM (doses to about 46.1 µM), inactives show at the highest dose activity, negative = less viability, most hits filed as cytotoxic; actives 1.6% (n = 360,000);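 further: NT is the 2HG producing partner of a matched IDH1 knockdown line; potency means the concentration at half of the fitted maximal effect; 0% = DMSO-treated cells and -100% = media-only wells without cells; nearly all actives have a fitted effect of over 55% in size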
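HT-1080-NT; 750 cells/well; 5% FBS RPMI; 48 h compound, 37 degrees C; CellTiter-Glo luminescence; curve fitting and curve-class assignment.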
IL-1B inflam inh: blocks inflammasome-driven IL-1 beta release; activity change, % at 57.5 µM; THP-1 LPS/ATP IL-1B secretion, AlphaLISA, 16 h; active compounds read low; AID 743279; actives 4.7% (n = 360,000); in the data active means activity change below about -50%; inconclusive means mostly about -30% to -49%
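THP-1 cells pretreated 1 hr with compounds (up to 57.5 uM final), then stimulated with LPS (250 ng/mL final) plus ATP (1.25 mM final); secreted IL-1B measured by AlphaLISA after 16 hr, decreased signal indicating inhibition.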
ELG1 repair inh: blocks ELG1-dependent DNA repair in HEK293T cells. HEK293T ELG1-luciferase reporter, luminescence, 16 h; DNA damage induced by 5-fluorouridine. Potency, µM (highest dose often 46.1 µM), inactives show at the top dose activity change, negative = inhibition, actives largely listed as inhibitors. actives 2.3% (n = 330,000). AID 504467; further: potency means the concentration at half of the fitted maximal effect; nearly all actives have a fitted effect of over 55% in size
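5-Fluorouridine DNA damage + compound/DMSO, 2,000 cells/well, 16 h, 37 °C/5% CO2. ONE-Glo, 30 min RT, luminescence. Readout = decrease in reporter signal.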
HT1080 IDH1KD tx: toxicity to HT-1080 IDH1 knockdown cells (counter line). HT-1080 IDH1 knockdown viability, ATP luminescence, 48 h. Potency, µM (doses to about 46.1 µM), without a hit: at the highest dose activity, negative = toxicity, actives largely listed as cytotoxic. actives 2% (n = 360,000);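 further: potency means the concentration at half of the fitted maximal effect; 0% = DMSO wells and -100% = cell-free medium wells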
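In this qHTS, HT-1080 cells depleted of IDH1 are exposed for 48 h at 37 °C to compound titrations. Toxicity is scored from CellTiter-Glo luminescence, with DMSO as full viability and medium alone as none.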
DT40 TDP1 no CPT: qHTS for Inhibitors of human tyrosyl-DNA phosphodiesterase 1 (TDP1): qHTS in cells in absence of CPT. DT40 Tdp1-/- hTDP1 cells, no CPT, ATP luminescence, 48 h. actives 15% (n = 420,000). AID 686978, 2013. Potency, µM (top dose mostly 46.2 µM), for the others: at the highest dose activity change, negative = growth inhibition, usual class: inhibitors; further: potency means the concentration at half of the fitted maximal effect; nearly all actives have a fitted effect of over 55% in size
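Cells were dispensed at 400 per well, compounds added by pin tool, plates incubated ≥48 hr at 37 °C, then CellTiter-Glo added for 30 min at room temperature before luminescence reading. Line: DT40 Tdp1-/- complemented with hTDP1; camptothecin omitted.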
TDP1 cell CPT: growth inhibition of DT40 Tdp1-/-;hTDP1 cells with camptothecin (screen for TDP1 inhibitors) | chicken DT40 Tdp1-/-;hTDP1 cells + 20 nM CPT, ATP luminescence, 48 h | Potency, µM (highest dose often 46.2 µM), for the others: at the highest dose activity change, negative = growth inhibition, usual class: inhibitors | actives 12% (n = 420,000) | AID 686979; further: potency means the concentration at half of the fitted maximal effect; nearly all actives have a fitted effect of over 55% in size
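Chicken DT40 Tdp1-/- cells stably complemented with human TDP1 were seeded at 400 cells/well in medium containing 20 nM camptothecin, exposed to pin-transferred compounds, and grown at 37 °C for at least 48 hr. Viability was read as ATP luminescence.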
* marks the source's active call; other numbers are inactive results; ? = inconclusive; . = no result shown. Only some compounds are listed: those with a hit (about 19% of all), similar ones and a draw of the others. Unless noted, the call rests on the fitted dose curve; in most records, active means well fitted curve in the direction sought with a large enough effect; inconclusive means small, poorly fitted or top-dose-only effect, or another doubt; inactive means no such curve, though single readings can be large; an effect the other way counts as inactive or inconclusive. Unless noted, on the % scale 0 is the no-effect control and ±100 the full control effect.

SMILES	HT1080NT lethal	IL-1B inflam inh	ELG1 repair inh	HT1080 IDH1KD tx	DT40 TDP1 no CPT	TDP1 cell CPT
CCN(CC(=O)Nc1c(F)cccc1F)C(=O)c1cc(C)oc1C	4.3%	-1.9	14.9%	8.1%	3.5%	-5.3%
COc1ccc(CNC(=O)N2CCN(c3ccccc3)CC2)cc1	12.8%	-13.8	-10.2%	8.4%	-6.1%	4.0%
Cc1cccc(OCC(=O)Nc2ccc3nc(Nc4cccc(C(F)(F)F)c4)cc(C)c3c2)c1	.	.	.	.	13µM*	20.6µM*
COc1cc2c(cc1OC)C(CNC(=O)C=Cc1cc(OC)c(OC)c(OC)c1)C2 (stereo not drawn)	-7.0%	-13.4	.	0.8%	18.4µM*	?
CCOc1ccc2[nH]c3c(NCCN(CC)CC)ncnc3c2c1	?	-96.1*	?	?	-1.5%	13.0%
C=C[C@]1(C)C[C@@H](OC(=O)CSCCN(CC)CC)[C@]2(C)[C@H](C)CC[C@]3(CCC(=O)[C@H]32)[C@@H](C)[C@@H]1O	.	.	.	.	2.99µM*	7.5µM*
Cc1ccccc1-c1csc(C(C)(O)c2cccnc2)n1 (stereo not drawn)	1.1%	32.7	.	1.7%	?	?
COC(=O)c1[nH]c2ccccc2c1NC(=O)C(C)N1CC(C)OC(C)C1 (stereo not drawn)	11.8%	.	-2.7%	14.0%	-22.5%	6.1%
O=C(Cc1csc(Nc2nc(=S)[nH]c3ccccc23)n1)NCc1ccccc1Cl	11.0%	18.3	7.3%	-0.7%	4.61µM*	20.6µM*
Cc1ccc(NC(=O)CCN2C(=O)c3ccccc3Sc3ncccc32)cc1	-1.3%	22.7	17.4%	-15.1%	16.4µM*	16.4µM*
CC12CC3(C)CC(C)(C1)CC(NC(=O)N1CCCC1)(C2)C3	-0.1%	-12.7	5.3%	-0.3%	12.6µM*	?
Cc1ccc(NC(=O)c2c(NC(=O)c3ccco3)sc3c2CCC(C(C)(C)C)C3)c(C)c1 (stereo not drawn)	.	.	.	.	3.2%	-4.2%
Cc1nc2c3cc(F)ccc3n(Cc3ccccc3F)c2s1	20.6µM*	8.0	?	18.4µM*	?	7.31µM*
CC(C)CN(C)C(=O)CCc1nnc(Cc2ccc(-c3ccccc3)cc2)o1	-15.7%	11.8	-19.9%	-4.7%	11.6µM*	?
CC(=O)N1CCN(C(=O)CCC(=O)O)CC1	0.6%	-13.3	21.0%	-2.8%	-4.7%	4.9%
NC(N)=NC(N)=Nc1cccc2ccccc12	10.1%	-6.8	-12.7%	9.0%	?	?
O=C(NCC(c1cccs1)N1CCOCC1)c1ccccc1NS(=O)(=O)c1ccc(Br)cc1 (stereo not drawn)	-8.8%	-8.6	-15.0%	2.0%	14.6µM*	?
CCC(=O)Nc1nonc1-c1nc2ccccc2n1CCC(C)C	-22.1%	-9.0	23.1µM*	?	9.2µM*	?
Cc1ccc(C)c(N2CCN(C3CCCCC3NS(=O)(=O)c3ccccc3)CC2)c1 (stereo not drawn)	8.8%	150.1	-28.9%	0.4%	4.61µM*	7.31µM*
CCCNS(=O)(=O)c1cc(-c2nn3c(C)nnc3c3ccccc23)ccc1C	.	.	.	.	18.4µM*	?
CCC(C)Oc1cc(-c2ccnc(Nc3cccc(Cl)c3)n2)ccn1 (stereo not drawn)	-26.5%	-85.8*	?	?	?	?
O=c1cc(-c2ccco2)oc2ccc(Cl)cc12	8.7%	-5.3	?	27.6%	-24.5%	-6.1%
COc1cc(NC2=Nc3cccc4cccc2c34)cc(OC)c1OC	?	0.8	1.9%	?	?	?
O=C(NCc1ccc(Cl)cc1)c1cc(-c2ccc(F)cc2)on1	.	.	.	.	4.6%	-13.6%
O=C(CCc1c[nH]c2ccccc12)N1CCN(c2ccc(O)cc2)CC1	?	30.6	-22.0%	13µM*	7.31µM*	5.17µM*
SMILES	HT1080NT lethal	IL-1B inflam inh	ELG1 repair inh	HT1080 IDH1KD tx	DT40 TDP1 no CPT	TDP1 cell CPT
CC(C)Oc1ccc2c(=O)c3cc(C(=O)O)ccc3oc2c1	.	.	.	.	-3.9%	16.4%
O=C(O)CCN1C(=O)C2C3C=CC(C2C1=O)C1C(=O)N(CCC(=O)O)C(=O)C31 (stereo not drawn)	-4.3%	2.8	12.9%	-3.7%	-6.2%	6.6%
CCNc1ncc2nc(-c3cc(F)cc(F)c3)c(=O)n(Cc3cccs3)c2n1	.	.	.	.	-3.7%	-2.4%
N#C/C(=C(/O)COC(=O)c1ccc2c(c1)OCCO2)c1nc2ccccc2[nH]1	7.3%	-65.5*	-7.1%	4.6%	-1.3%	-3.9%
N#C/C(=C\c1ccc(O)c(O)c1)C(=O)NCCCc1ccccc1	?	-4.7	-5.5%	?	4.11µM*	?
O=C(CCCN1C(=O)/C(=C/c2ccccc2OC(F)F)SC1=S)Nc1cccnc1	-1.0%	-85.1*	20.6µM*	-22.7%	13µM*	25.9µM*
CCC(=O)N1CCCc2cc(S(=O)(=O)N3CCC(C(=O)Nc4ccc(C#N)cc4)CC3)ccc21	.	.	.	.	?	18.4µM*
CC(C)C(=O)Nc1ccccc1OCc1cc(=O)n2ccccc2n1	.	.	.	.	-15.0%	-1.3%
Cc1ccc(NC(=S)c2ccncc2)c(C)c1	3.6%	-26.1	5.0%	-0.1%	-9.8%	1.6%
COc1ccc(OC)c(Nc2nc(NCCO)c3ccccc3n2)c1	-26.7%	-89.4*	?	?	16.4µM*	?
CCC(=O)N1CCc2cc(S(=O)(=O)NCCC(=O)Nc3ccc(OC)c(OC)c3)ccc21	.	.	.	.	-4.8%	-19.3%
Cc1ccnc(NC(=O)CCC(=O)c2cc(C)sc2C)c1	8.0%	14.5	0.1%	7.8%	-7.8%	-18.7%
CCOc1ccc(CCN2C(=S)N([C@@H](Cc3ccc(O)cc3)CN3CCC[C@@H]3CN3C(=S)NC[C@@H]3Cc3ccccc3)C[C@@H]2CC(C)C)cc1	-13.1%	-17.0	.	-5.3%	9.2µM*	10.3µM*
O=C1C2C3c4ccccc4C(c4ccccc43)C2C(=O)N1c1ccncc1 (stereo not drawn)	5.1%	28.5	-10.8%	-0.7%	16.4µM*	20.6µM*
